# Reference: PubChem BioAssay (NCATS)
# Results filed as inconclusive are left out. Values without a mark were called inactive. Calls of active or inactive are those of the source. Calls follow the shape of the dose curve; as a rule, active = well fitted inhibition curve with a large enough effect; inconclusive = small, poorly fitted or top-dose-only effect; inactive = flat fitted curve, though single readings scatter.
# Legend:
# Assay in all cases: Cytotoxic Profiling of Annotated Libraries Using Quantitative High-Throughput Screening (AID 1296008); also: nearly all actives have a fitted effect of over 60% in size
# Details in all cases: Five cell lines viability, CellTiter-Glo ATP luminescence, 48-72 h; max response: hits give low values
# [1] = test system: CRL-7250
# Procedure, shortened: (§1)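 Cytotoxicity was measured as CellTiter-Glo ATP luminescence, read after 10 min at room temperature. Compound treatment of the cells lasted 48 or 72 hr at 37 degrees Celsius in a qHTS format.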
# [2] = test system: HEK293
# Procedure, shortened: as §1
# [3] = test system: HaCat
# Procedure, shortened: as §1
# [4] = test system: KB-3-1
# Procedure, shortened: as §1
# [5] = test system: NIH3T3
# Procedure, shortened: as §1
# % is scaled to controls: 0 for no effect and ±100 for the full control effect; potency is read from the fitted curve at half-maximal effect.
structure (smiles),measurement,setting,value
CC(C)c1ccc2c(c1)C(=O)CC1[C@@](C)(C(=O)O)CCC[C@]21C (stereo not given in full),max response,[1],2.88%
same,max response,[2],3.51%
same,max response,[3],-7.44%
same,max response,[4],-10.5%
same,max response,[5],0.286%
C/C1=C\C[C@]2(C)C(=O)C(O)=C([C@H](C)CO)[C@H]2C/C=C(\C)[C@@H](O)CC/C(C)=C/CC1,max response,[1],3.52%
same,max response,[2],2.1%
same,max response,[3],0.087%
same,max response,[4],0.384%
same,max response,[5],-2.65%
OC/C=C/c1ccc(O[C@@H]2O[C@H](CO)[C@@H](O)[C@H](O)[C@H]2O)cc1,max response,[1],-14.7%
same,max response,[2],-1.19%
same,max response,[3],4.35%
same,max response,[4],3.13%
same,max response,[5],-0.785%
C=C1CCCC2(C)CC3(OC)OC(=O)C(C)=C3CC12 (stereo not given),max response,[1],2.37%
same,max response,[2],3.93%
same,max response,[3],2.5%
same,max response,[4],-2.16%
same,max response,[5],-10.6%
CC(=O)O[C@H]1[C@@H](O)[C@H](O[C@H]2[C@@H]3C=CO[C@@H](O[C@H]4O[C@@H](CO)[C@H](O)[C@@H](O)[C@@H]4O)[C@@H]3[C@@]3(CO)O[C@@H]23)O[C@@H](C)[C@@H]1OC(=O)/C=C/c1ccccc1,max response,[1],-1.67%
same,max response,[2],4.7%
same,max response,[3],-2.99%
same,outcome,[4],inactive
same,max response,[5],-6.79%
O=C1CCC=CC1(O)C(=O)OCc1ccccc1O[C@@H]1O[C@H](CO)[C@@H](O)[C@H](O)[C@H]1O (stereo not given in full),max response,[1],-18.5%
same,max response,[2],-24.1%
same,max response,[3],-22.3%
same,max response,[4],-1.56%
same,max response,[5],-27.2%
CC1=C(CCC(C)O[C@@H]2O[C@H](CO)[C@@H](O)[C@H](O)[C@H]2O)C(C)(C)CCC1=O (stereo not given in full),max response,[1],-22.3%
same,max response,[2],4.11%
same,max response,[3],-0.525%
same,max response,[4],8.72%
same,max response,[5],-15.3%
CC(CO)C1CCC2(C)CC3C(CO)CC(O)C3C(C)(O)C/C=C/12 (stereo not given),max response,[1],-6.97%
same,max response,[2],-10.5%
same,max response,[3],-5.8%
same,outcome,[4],inactive
same,max response,[5],0.217%
COc1cc2c(cc1O)[C@H](c1ccc(O[C@@H]3O[C@H](CO)[C@@H](O)[C@H](O)[C@H]3O)c(OC)c1)[C@@H](CO)[C@](O)(CO)C2,max response,[1],4.77%
same,max response,[2],2.27%
same,max response,[3],-2.06%
same,outcome,[4],inactive
same,max response,[5],2.92%
CC(C)c1cc(C(=O)N2CC[C@@H](NC(=O)C3CC3)C2)n[nH]1,max response,[1],-17.8%
same,max response,[2],-9.12%
same,max response,[3],0.869%
same,max response,[4],2.09%
same,max response,[5],-14.5%
C=C1C[C@]23C[C@H]1CC[C@H]2[C@]1(C)CCC[C@@](C)(C(=O)O)[C@H]1[C@@H]3C(=O)O,outcome,[1],inactive
same,max response,[2],-6%
same,max response,[3],-5.4%
same,max response,[4],0.882%
same,max response,[5],2.88%
C[C@@H]1O[C@@H](O[C@H]2[C@H](O[C@H]3[C@H](O)[C@@H](C(=O)O)O[C@@H](O[C@H]4CC[C@@]5(C)C(CC[C@]6(C)C5CC[C@]57OC[C@@]8(CCC(C)(C)CC85)[C@H](O)C[C@]76C)C4(C)C)[C@@H]3O[C@@H]3O[C@H](CO)[C@@H](O[C@@H]4OC[C@@H](O)[C@H](O)[C@H]4O)[C@H](O)[C@H]3O)O[C@H](CO)[C@H](O)[C@@H]2O)[C@H](O)[C@H](O)[C@H]1O (stereo not given in full),max response,[1],-4.31%
same,max response,[2],-0.169%
same,max response,[3],1.4%
same,outcome,[4],inactive
same,max response,[5],2.61%
N#Cc1ccc(C(=O)N2CCC3(CC2)N=C(N)c2c(F)ccc(F)c2N3)cn1,max response,[1],-4.2%
same,max response,[2],-18.7%
same,max response,[3],2.01%
same,max response,[4],-9.49%
same,max response,[5],-5.13%
Cc1ccc(-c2ccc3c(ccc4sc5c(c43)NC[C@@H](C)NC5=O)n2)cn1,outcome,[1],inactive
same,max response,[2],-21.3%
same,max response,[3],-8.25%
same,outcome,[4],inactive
same,max response,[5],-0.392%
O=[N+]([O-])c1cn2c(n1)OCC(OCc1ccc(OC(F)(F)F)cc1)C2 (stereo not given),max response,[1],-10.3%
same,max response,[2],-14.5%
same,max response,[3],-6.12%
same,max response,[4],-10.4%
same,max response,[5],0.653%
Cc1cn(C2C=CC(CO)O2)c(=O)[nH]c1=O (stereo not given),max response,[1],-8.63%
same,max response,[2],-22.8%
same,max response,[3],-43.4%
same,max response,[4],6.19%
same,max response,[5],-7.77%
OC[C@@]1(O)CO[C@@H](OC[C@H]2O[C@@H](Oc3c[nH]c4ccccc34)[C@H](O)[C@@H](O)[C@@H]2O)[C@@H]1O,max response,[1],-23.1%
same,max response,[2],-21.5%
same,max response,[3],-26.1%
same,max response,[4],-0.625%
same,max response,[5],1.55%
C[C@@H]1O[C@@H](OC[C@H]2O[C@@H](OC(CCCCc3ccc(O)cc3)CCc3ccc(O)cc3)[C@H](O)[C@@H](O)[C@@H]2O)[C@H](O)[C@H](O)[C@H]1O (stereo not given in full),max response,[1],3.8%
same,max response,[2],1.77%
same,max response,[3],-5.01%
same,outcome,[4],inactive
same,max response,[5],-4.82%
c1ccc(-c2ncc(CN3CCN(c4ncccn4)CC3)[nH]2)cc1,max response,[1],-0.931%
same,max response,[2],0.625%
same,max response,[3],0.273%
same,max response,[4],-2.29%
same,max response,[5],-1.52%
O=C(NOCC(O)CO)c1ccc(F)c(F)c1Nc1ccc(I)cc1F (stereo not given),Potency,[1],4.61 µM (active)
same,max response,[2],2.15%
same,max response,[3],-79.3%
same,outcome,[4],inactive
same,Potency,[5],1.84 µM (active)
C/C1=C\CCC2=C[C@@H](OC2=O)c2c(C)coc2C1,max response,[1],1.59%
same,max response,[2],-3.99%
same,max response,[3],-3.91%
same,max response,[4],2.55%
same,max response,[5],-21.8%
CCc1cc(CN2CC(C(=O)O)C2)sc1-c1noc(-c2ccc(Oc3ccccc3)cc2)n1,max response,[1],-28.8%
same,max response,[2],-73%
same,max response,[3],-26.8%
same,max response,[4],-20.8%
same,max response,[5],-43%
CC1=C(CO)C(=O)O[C@@H]([C@@H](C)[C@H]2CC[C@H]3[C@@H]4C[C@H]5O[C@]56[C@@H](O)C=CC(=O)[C@]6(C)[C@H]4CC[C@]23C)C1,Potency,[1],3.99 µM (active)
same,Potency,[2],1.12 µM (active)
same,Potency,[3],3.17 µM (active)
same,Potency,[4],2.82 µM (active)
same,Potency,[5],5.63 µM (active)
COc1c2c(c(C)c3c1C(=O)OC3)OC1(C)CC(O)C(C(C)(C)O)C(C)(CCC(=O)O)C1C2 (stereo not given),outcome,[1],inactive
same,max response,[2],-5.2%
same,max response,[3],-1.29%
same,outcome,[4],inactive
same,max response,[5],0.542%
OCCc1ccc(O[C@@H]2O[C@H](CO)[C@@H](O)[C@H](O)[C@H]2O)cc1,max response,[1],2.72%
same,max response,[2],0.276%
same,max response,[3],-3.11%
same,max response,[4],-1.98%
same,max response,[5],2.39%
C[C@@H]1O[C@@H](O[C@H]2[C@H](O)[C@@H](C(=O)O)O[C@@H](O[C@H]3CC[C@@]4(C)C(CC[C@]5(C)C4CC=C4C6CC(C)(C)CC[C@]6(C(=O)O)CC[C@]45C)C3(C)C)[C@@H]2O[C@@H]2OC[C@@H](O)[C@H](O)[C@H]2O)[C@H](O)[C@H](O)[C@H]1O (stereo not given in full),max response,[1],3.95%
same,max response,[2],-0.663%
same,max response,[3],-12.7%
same,max response,[4],9.7%
same,max response,[5],0.526%
C/C=C/c1cc(OC)c2c(c1)[C@@H](C)[C@@H](c1ccc(O)c(OC)c1)O2,max response,[1],-4.41%
same,max response,[2],-109%
same,max response,[3],-83.1%
same,max response,[4],-24.2%
same,max response,[5],-61.9%
COc1c/c(=C2\C=c3ccccc3=N2)[nH]/c1=C\c1[nH]c(C)cc1C,Potency,[1],1.84 µM (active)
same,Potency,[2],1.3 µM (active)
same,Potency,[3],4.11 µM (active)
same,Potency,[4],2.31 µM (active)
same,Potency,[5],6.51 µM (active)
C=C[C@@](C)(O)CC/C=C(\C)C(=O)O[C@@H]1[C@@H]2O[C@]2(C)[C@H]2[C@H](O[C@@H]3O[C@H](CO)[C@@H](O)[C@H](O)[C@H]3O)OC=C[C@@]12O,max response,[1],-6.64%
same,max response,[2],0.966%
same,max response,[3],-5.52%
same,max response,[4],-1.11%
same,max response,[5],1.5%
C=CC(=O)Nc1cc(Nc2nccc(-c3c[nH]c4ccccc34)n2)c(OC)cc1N(C)CCN(C)C,Potency,[1],18.4 µM (active)
same,Potency,[2],5.17 µM (active)
same,Potency,[3],0.0366 µM (active)
same,Potency,[4],8.2 µM (active)
same,Potency,[5],14.6 µM (active)
C[C@]1(CO)CCC[C@]2(C)C3=C(CCC12)COC3 (stereo not given in full),max response,[1],-5.66%
same,max response,[2],-9.57%
same,max response,[3],-11.9%
same,max response,[4],5.06%
same,max response,[5],4.03%
COC(=O)C[C@H]1C(C)(C)[C@H](OC(C)=O)C2CC3=C4CC(=O)O[C@@H](c5ccoc5)[C@]4(C)CCC3[C@@]1(C)C2=O (stereo not given in full),max response,[1],3.53%
same,max response,[2],-19.9%
same,max response,[3],1.4%
same,max response,[4],4.19%
same,max response,[5],-4.77%
Cc1cc(C(=O)N2CCCCc3ccccc32)ccc1CNC(=O)N1CCC[C@H]1C(=O)N(C)C,max response,[1],-2.89%
same,max response,[2],-0.739%
same,max response,[3],-11%
same,max response,[4],4.93%
same,max response,[5],3.28%
Nc1ccc(-c2cccc3c(=O)cc(N4CCOCC4)oc23)cc1,Potency,[1],5.8 µM (active)
same,Potency,[2],7.31 µM (active)
same,Potency,[3],6.51 µM (active)
same,Potency,[4],20.6 µM (active)
same,Potency,[5],8.2 µM (active)
CC1(C)CC2C(C1)C(C)(O)C13CC1(COC3=O)C2O (stereo not given),max response,[1],-28%
same,max response,[2],-10.5%
same,max response,[3],-11.6%
same,max response,[4],-11%
same,max response,[5],-6.54%
Cc1cc2c(c(=O)[nH]1)OC(C(O)CC(C)C)O2 (stereo not given),max response,[1],-20.7%
same,max response,[2],-7.89%
same,max response,[3],-1.41%
same,max response,[4],-1.2%
same,max response,[5],-0.186%
